These results are taken from PubChem BioAssay AID504710 (Sanford-Burnham Center for Chemical Genomics, 2011).

The structures appear in SMILES notation. The source made the active and inactive calls.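 Rule for the calls: active = inhibition reaching about 16% in any single replicate (limit read from the data); inactive = the rest.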

Hexokinase HKDC1 (Homo sapiens), sequence (Q2TB90 whole entry, looked up): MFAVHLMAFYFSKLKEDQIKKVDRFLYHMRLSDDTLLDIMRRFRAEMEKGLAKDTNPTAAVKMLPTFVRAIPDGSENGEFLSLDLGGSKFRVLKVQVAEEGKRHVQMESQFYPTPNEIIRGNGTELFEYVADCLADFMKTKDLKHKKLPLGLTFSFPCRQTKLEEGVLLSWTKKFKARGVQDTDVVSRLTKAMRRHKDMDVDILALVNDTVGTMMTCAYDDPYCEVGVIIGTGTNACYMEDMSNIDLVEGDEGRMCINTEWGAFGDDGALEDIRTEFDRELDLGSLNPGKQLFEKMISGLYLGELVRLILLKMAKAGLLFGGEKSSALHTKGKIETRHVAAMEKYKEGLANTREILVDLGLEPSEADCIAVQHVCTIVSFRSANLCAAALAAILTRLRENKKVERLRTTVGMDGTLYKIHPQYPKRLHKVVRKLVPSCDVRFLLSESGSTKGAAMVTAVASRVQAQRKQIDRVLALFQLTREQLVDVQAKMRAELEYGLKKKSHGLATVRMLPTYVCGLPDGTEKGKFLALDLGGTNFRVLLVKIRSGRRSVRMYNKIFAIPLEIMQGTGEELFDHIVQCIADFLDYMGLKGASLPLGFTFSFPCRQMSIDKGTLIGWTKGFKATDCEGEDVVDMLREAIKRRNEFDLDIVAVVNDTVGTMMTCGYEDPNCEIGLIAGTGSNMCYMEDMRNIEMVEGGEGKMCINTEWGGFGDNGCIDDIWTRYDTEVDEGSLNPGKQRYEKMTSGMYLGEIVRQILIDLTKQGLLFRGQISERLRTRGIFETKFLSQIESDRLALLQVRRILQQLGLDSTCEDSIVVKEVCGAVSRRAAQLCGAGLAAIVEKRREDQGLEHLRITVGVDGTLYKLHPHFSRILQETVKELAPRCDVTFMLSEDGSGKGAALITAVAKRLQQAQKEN

The test addresses Hexokinase HKDC1 (Homo sapiens) (UniProt Q2TB90). As to the kind of experiment: HKDC1 hexokinase inhibitors, confirmation, biochemical, single concentration (AID 504710). The note with it: recombinant HKDC1, G6PDH/diaphorase/resazurin fluorescence; at 20 µM; active compounds read high.
As for `O=c1c2ccccc2[se]n1-c1ccccc1`, the inhibition is 5.01% (active).
The value for `Nc1c(Br)cc2c3c(cccc13)-c1ccccc1-2` was 51.2% (active); that for `CCN(CC)CCCNC(=O)c1c(O)c2ccccc2n(Cc2ccccc2)c1=O` was -37.1% (inactive); that for `Cc1ccc2c(C)c3ccc4ccccc4c3c[n+]2c1` was -65.5% (inactive).
For `COC(=O)C[C@]1(C(=O)OC)CN(C#N)N(c2ccc(Cl)cc2)C12c1ccccc1-c1ccccc12` the value was 62.4% (active); for `CC[C@H](C)/C=C(C)/C=C/C1=CC2=C(Cl)C(=O)[C@@](C)(OC(C)=O)C(=O)C2=CO1`, 45.8% (active).
For `Cc1ccc(N2C(=O)NC(=O)/C(=C\c3cc(C)n(-c4sc5c(c4C#N)CCCC5)c3C)C2=O)cc1` the value was 77.3% (active); for `Cn1c(=O)c2c(nc(N/N=C/c3c(O)n(C4CCCCC4)c(=S)[nH]c3=O)n2C)n(C)c1=O`, -49.5% (inactive); for `Cc1cccc(N2C(=O)NC(=O)/C(=C\c3ccc4c(c3)CCCN4Cc3ccccc3)C2=O)c1`, 45.2% (active).
For `COC(=O)C1CN(C#N)N(c2ccc(Cl)cc2)C12c1ccccc1-c1ccccc12` (stereo not given), the inhibition was 73.6% (active).
For `COC(=O)C1=C(C(=O)OC)SC2(S1)C(C(=O)OC)=C(C(=O)OC)Sc1c2ssc1=O` the value was -88.9% (inactive); for `COc1ccc(OC)c(N2C(=O)/C(=C/c3ccco3)C(=O)NC2=S)c1`, 77.4% (active); for `Cc1cc(/C=C2\C(=O)NC(=O)N(c3ccc(Cl)cc3)C2=O)c(C)n1-c1sc2c(c1C#N)CCCC2`, 56.4% (active).
Take `CC(=NNC(=S)N1CC2CCC(CC2)C1)c1nccs1`: the inhibition is -42.1% (inactive).
For `COC(=O)[C@@H]1[C@@H](C(=O)OC)C2(c3ccccc3-c3ccccc32)N(c2ccc(Cl)cc2)N1C#N` the value was 43.1% (active); for `O=C1NC(=S)N(c2ccc(F)cc2)C(=O)/C1=C\c1ccoc1`, 55.2% (active).
On to `CCOC(=O)c1c(-n2c(C)cc(C=C3C(=O)NC(=S)NC3=O)c2C)sc2c1CCCC2`, for which the inhibition is 61% (active).
For `CC(=O)OC1C2(CC3N4C(=O)C5(CO)SSC4(CC31O)C(=O)N5C)OC(C)C(C)(C)C2=O` (stereo not given) the value was -77% (inactive); for `Cc1cccc(N2C(=O)NC(=O)/C(=C\c3cc(C)n(-c4sc5c(c4C#N)CCCC5)c3C)C2=O)c1C`, 54.9% (active); for `COc1cc2c(cc1OC)-c1c(OC)c(OC)c(OC)c3ccnc(c13)C2=O`, 57.5% (active).
